In the supplement of paper PMC3334620:
In all, about 33,000 sequences were measured (“E-score (-0.5 to 0.5)”: median about -0.053, highest 2% from about 0.37 on). Shown is part of a subset that was picked to be rich in the highest values.

target: Hap1 (UniProt P0CE41); assay: PBM E-score (8-mer binding enrichment) (E-score (-0.5 to 0.5)); higher = stronger / more preferred TF binding; conditions: protein concentration: 200 nM; construct: GST-DNA-binding domain
In short: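 Each ungapped eight-base word and its reverse complement, pooled, received an E-score from the Universal PBM Analysis Suite. Underlying scans, normalised with masliner, recorded fluorescent anti-GST bound to GST-tagged yeast transcription factors. These were applied at about 100-200 nM to universal all-10-mer Agilent arrays double-stranded by primer extension.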

Sequence of UniProt P0CE41 (P0CE41 whole entry, the tested form may be a part): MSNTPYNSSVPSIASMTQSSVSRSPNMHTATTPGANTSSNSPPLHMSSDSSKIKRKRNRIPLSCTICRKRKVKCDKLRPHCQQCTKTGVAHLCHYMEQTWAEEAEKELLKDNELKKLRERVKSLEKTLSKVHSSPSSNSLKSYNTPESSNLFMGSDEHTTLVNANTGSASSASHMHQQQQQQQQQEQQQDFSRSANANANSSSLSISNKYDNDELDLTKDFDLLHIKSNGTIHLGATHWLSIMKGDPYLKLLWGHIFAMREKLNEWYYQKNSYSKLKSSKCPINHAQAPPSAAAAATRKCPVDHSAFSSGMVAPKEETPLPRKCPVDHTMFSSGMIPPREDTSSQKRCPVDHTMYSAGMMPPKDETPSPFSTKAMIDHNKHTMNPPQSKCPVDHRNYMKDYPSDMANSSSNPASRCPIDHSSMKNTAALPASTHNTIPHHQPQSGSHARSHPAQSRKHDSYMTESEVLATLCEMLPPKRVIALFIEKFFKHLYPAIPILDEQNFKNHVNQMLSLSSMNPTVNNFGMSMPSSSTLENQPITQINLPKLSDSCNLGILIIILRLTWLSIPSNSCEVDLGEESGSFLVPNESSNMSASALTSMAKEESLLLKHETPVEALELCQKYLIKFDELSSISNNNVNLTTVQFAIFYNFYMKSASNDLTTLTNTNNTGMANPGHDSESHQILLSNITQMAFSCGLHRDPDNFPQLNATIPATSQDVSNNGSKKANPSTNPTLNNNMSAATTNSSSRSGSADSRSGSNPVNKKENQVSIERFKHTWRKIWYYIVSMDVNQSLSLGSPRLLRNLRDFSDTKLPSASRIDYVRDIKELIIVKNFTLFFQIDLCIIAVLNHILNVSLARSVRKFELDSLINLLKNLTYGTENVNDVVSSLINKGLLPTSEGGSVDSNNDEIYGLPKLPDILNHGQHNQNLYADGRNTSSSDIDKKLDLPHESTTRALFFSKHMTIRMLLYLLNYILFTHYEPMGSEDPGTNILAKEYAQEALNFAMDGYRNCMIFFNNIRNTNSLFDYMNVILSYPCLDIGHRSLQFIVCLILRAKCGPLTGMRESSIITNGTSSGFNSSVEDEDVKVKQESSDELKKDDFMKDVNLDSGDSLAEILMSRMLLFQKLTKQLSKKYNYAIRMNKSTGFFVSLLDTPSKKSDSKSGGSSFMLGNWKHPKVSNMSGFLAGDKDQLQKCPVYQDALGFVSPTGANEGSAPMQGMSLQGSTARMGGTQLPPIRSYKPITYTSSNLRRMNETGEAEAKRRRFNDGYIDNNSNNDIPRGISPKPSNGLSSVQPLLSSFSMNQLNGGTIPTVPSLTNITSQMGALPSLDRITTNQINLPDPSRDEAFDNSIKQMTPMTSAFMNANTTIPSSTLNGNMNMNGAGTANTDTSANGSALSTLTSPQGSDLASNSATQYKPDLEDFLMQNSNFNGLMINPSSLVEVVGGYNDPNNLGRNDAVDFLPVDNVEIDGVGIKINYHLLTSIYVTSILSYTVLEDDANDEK

Sequence | PBM E-score
GGCGATAC | 0.265
CGAGAAAC | 0.187
ACCTGAAT | -0.104
CCCGACGG | 0.331
CTACCGGC | 0.29
ATCTCGGG | 0.356
TTCGTAAA | -0.199
CCAATCTC | 0.00791
CTACTACC | 0.068
AGTTATGG | -0.0493
CAGATTGA | -0.0798
GCCTGGAC | -0.0392
ATGCCGGA | 0.4
CGGCGGAA | 0.396
AACCCGGT | 0.365
GAGGACGC | -0.0224
AATTTCCG | 0.437
CCCCCGGA | 0.305
ATACTTCC | 0.162
GGCCCGCA | 0.157
CCCCGAGA | 0.319
CGGAAACA | 0.384
ACGGACCC | 0.278
AAGTCCGA | 0.467
ACGATATA | -0.0495

Sequence | PBM E-score
ACCGGACC | 0.397
AGGACGAG | -0.282
ATATCGTG | -0.0299
CAAAGCAC | -0.138
AACAAAGG | 0.0332
AGCCGGTA | 0.414
GGGTCCCA | -0.0688
CTCAGGAA | -0.108
ATCGGATG | 0.346
ACCCGGAG | 0.423
ACGCTCGG | 0.375
CTTCCGGA | 0.404
AGACCTGA | -0.0959
AATCTCGT | 0.0299
CGCAGGGC | -0.0256
CTACTAGC | 0.0698
AGCCGGAT | 0.418
AGTTCCGA | 0.395
ATCCGTTC | 0.233
TCTTTTCA | -0.162
CCCTAGCC | -0.138
CGCCCGCA | 0.189
CAGTCCGA | 0.366
GCTTCACC | -0.12
CGACCGAA | 0.378

Sequence | PBM E-score
GCGTTGAC | -0.207
GGACCTAA | 0.371
TGGAGCAA | -0.195
ATGGAGTC | -0.104
CGCAGGAG | -0.0823
CCGGGAAA | 0.338
CGCTCGGA | 0.404
GCCTGGAA | -0.233
AGTGAGCA | -0.28
CTGCTCCA | -0.239
TGTCCAAA | -0.133
ACATCCGG | 0.427
ACGAGAAA | -0.00338
GGGGTTTA | 0.266
ATACCCGG | 0.38
GACTCCGA | 0.301
CGCGATAA | 0.115
CCATGGCC | -0.0324
ACGGCCCG | 0.249
ACAATCAT | -0.0714
GCCGAAAA | 0.345
CCATTAGG | -0.215
CGCGAGCA | -0.126
ATACTCCA | -0.15
AACCCCGG | 0.456

Sequence | PBM E-score
TCTCAGCA | -0.326
ATCTAGCG | 0.00616
CGCGCGAC | 0.2
AGCGGACG | 0.297
CGCGCCGC | 0.228
ACCACACT | -0.0326
AGGCTGTG | -0.019
AGAGATGG | -0.0221
GCGTCTAA | -0.0983
ACGGCCGC | 0.228
GAACGGAA | 0.282
CAGGTATC | 0.0262
AGGACTTC | -0.152
CGGATTTC | 0.426
GCGGAGCA | 0.211
ATGACGAG | -0.168
AAATCGGA | 0.344
GCCCCGGA | 0.391
CGCCCGTA | 0.142
ACAGGGCC | 0.115
CGCCGTAA | 0.283
CCATCCGG | 0.254
CCCGAAGA | 0.284
CTTTAACC | -0.0789
AACCTCGC | -0.0117

Sequence | PBM E-score
GGATAAAA | 0.261
ACCCGGGC | 0.368
GCGATTCC | 0.211
CCGCGGAG | 0.352
ATACCCGC | 0.253
CAAATCCG | 0.344
AGATTTAC | -0.103
CCGCCGCC | 0.193
ACGGAGAC | 0.285
CAAGTGTC | -0.197
CCGGACAG | 0.382
CTTCGGAA | 0.403
AACGCCGA | 0.447
CTCTCCGA | 0.203
AGTCCGTG | 0.299
AGCCCGGC | 0.272
ATCCGGTA | 0.357
ATCCCCCC | -0.00218
AGGTCGCA | 0.101
CGGGTTTC | 0.331
ATCCGCAC | 0.21
CTCACAGA | -0.242
ATCCGGGC | 0.364
CTCCGCTA | 0.336
TCTCAAGA | -0.0524

Sequence | PBM E-score
CGAGGGCA | -0.00305
CATCCTCA | -0.154
ACAGGCTG | -0.256
GGGGACCC | -0.043
GAGGGCGA | 0.0665
AGCCGGAA | 0.371
GCTTGGGA | -0.149
CCCCCCGA | 0.253
CTCCGGAC | 0.454
GGAATTAC | 0.375
CCGGGACG | 0.199
AACGGAAT | 0.306
AATCACAT | 0.0324
AATACCGC | 0.304
ACTTCGGA | 0.403
AAAGCCCT | -0.0264
ACACACCC | 0.117
AATCCGAC | 0.363
CATTAGCA | -0.142
CCAGGTTC | -0.153
ACGGGAAC | 0.101
AGCGGTCG | 0.123
ATCGGAGA | 0.415
AAGTCCGG | 0.47
AACAAAGT | 0.00728

Sequence | PBM E-score
ACACCTGA | -0.135
GGCATCGA | -0.206
CCGATAGA | 0.405
ATTCGGAC | 0.382
ATCAAGAG | -0.172
GTAACGCA | 0.0607
CTGGTTAC | -0.205
CGGTGCTC | 0.161
AACGCCCC | 0.128
GGAGTTAA | 0.429
ACTGCGTG | -0.275
ACCTCCGT | 0.286
CCCGATAG | 0.414
GGGGGTAC | 0.215
GGCGCCGA | 0.313
CAATCCGC | 0.191
GTCCGGAC | 0.454
CCGCCTCC | 0.0265
AGATCGGA | 0.376
GCCAGTTA | -0.14
ACGGTATC | 0.113
AGTTCTTA | 0.0534
ATGGGTGA | -0.0877
ATGTCCGG | 0.468
AGGTTGGC | 0.00268

Sequence | PBM E-score
CGGATAAC | 0.359
CGCGGAGC | 0.274
CATCTATC | -0.00973
CCAAATGA | 0.00146
CGGAAATA | 0.487
AAACCAAG | -0.0855
AAGCTCGG | 0.36
AATGGGCC | 0.0191
CCGGGTTC | 0.296
CACCATCC | 0.0474
ACTGCCGA | 0.261
AACGCCGC | 0.355
ATCCGATG | 0.277
CTCTACAA | -0.178
CGTATCGC | 0.208
CCTATAGA | -0.198
GTCGGAAA | 0.361
GGAGATAA | 0.455
CCGGACAA | 0.414
CCGAAATA | 0.351
CCCGGGAA | 0.339
GCAGGCTA | -0.169
CATGAGGA | -0.0511
GCGGTGGA | 0.0678
ATTCAAAG | -0.213

Sequence | PBM E-score
TAGTTTCA | -0.024
CATCCGGC | 0.342
AGTGGAAG | 0.0152
ATCGCCCC | -0.0327
CGTCCGCA | 0.228
TAAGGTCA | -0.193
AAGCCGGA | 0.413
ACCTTATC | 0.139
CCTCGGAA | 0.314
ACGTCGGA | 0.256
AGCCAGGC | -0.141
CTCGGAGC | 0.322
CTCCCGGA | 0.376
AGGGGTTA | -0.0702
TATCCGGA | 0.428
TCCTCCGA | 0.308
CAACACCG | 0.13
AAGGGTCA | -0.124
GCGGCTCA | 0.073
ACCGGCCA | 0.284
